Measurements from PubChem BioAssay (NCI).
About 83,000 compounds went through this panel and 20% of them were active in at least one assay; those are over-represented in the sample as a whole.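 Treatment: one concentration, 48 hours, 96-well format. Scoring: percent growth, with anything below 10 considered active.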 Unmarked numbers belong to inactive results. Calls of active or inactive are those of the source.

Columns and labels:
Assay in all cases: NCI-60 one-dose screen, 48 h (100 = growth as untreated, 0 = no growth, -100 = all killed)
HOP-92 NSCLC = conditions: 10 µM unless noted
A549/ATCC NSCLC = conditions: 10 µM unless noted
COLO 205 colon = conditions: 10 µM
HT29 colon = conditions: 10 µM unless noted
SNB-75 CNS = conditions: 10 µM unless noted
PC-3 prostate = conditions: 10 µM unless noted
SN12C renal = conditions: 10 µM unless noted
TK-10 renal = conditions: 10 µM unless noted
CAKI-1 renal = conditions: 10 µM unless noted
A498 renal = conditions: 10 µM unless noted
SR leukemia = conditions: 10 µM
RPMI-8226 leukemia = conditions: 10 µM unless noted
SK-OV-3 ovarian = conditions: 10 µM unless noted
HS 578T breast = conditions: 10 µM unless noted
BT-549 breast = conditions: 10 µM
HCT-116 colon = conditions: 10 µM unless noted
EKVX NSCLC = conditions: 10 µM unless noted
OVCAR-4 ovarian = conditions: 10 µM unless noted
NCI-H522 lung = conditions: 10 µM unless noted

| SMILES | growth (HOP-92 NSCLC) | growth (A549/ATCC NSCLC) | growth (COLO 205 colon) | growth (HT29 colon) | growth (SNB-75 CNS) | growth (PC-3 prostate) | growth (SN12C renal) | growth (TK-10 renal) | growth (CAKI-1 renal) | growth (A498 renal) | growth (SR leukemia) | growth (RPMI-8226 leukemia) | growth (SK-OV-3 ovarian) | growth (HS 578T breast) | growth (BT-549 breast) | growth (HCT-116 colon) | growth (EKVX NSCLC) | growth (OVCAR-4 ovarian) | growth (NCI-H522 lung) |
| --- | --- | --- | --- | --- | --- | --- | --- | --- | --- | --- | --- | --- | --- | --- | --- | --- | --- | --- | --- |
| O=[N+]([O-])c1cccc([As]=[As]c2cccc([N+](=O)[O-])c2)c1 (stereo not drawn) | -99.3% (active) | -75.2% (active) | -81.2% (active) | -61.6% (active) | -100% (active) | -84.8% (active) | -96% (active) | -98.4% (active) | -95.9% (active) | -98.8% (active) | -32% (active) | -39.3% (active) | -100% (active) | 6.73% (active) | -97.7% (active) | -89.3% (active) |  |  |  |
| CCOCC1(CCc2ccccc2)C(=O)NC(=S)NC1=O | 101% | 97.8% | 109% | 108% | 100% |  |  | 115% | 99.9% | 96.9% | 92.7% | 104% | 112% | 106% | 105% | 101% | 116% | 120% |  |
| Nc1ccc([N+](=O)[O-])c2c1Oc1ccccc1O2 | 84.4% |  | 99.3% |  | 82.8% | 101% | 98% | 94.4% |  | 72.9% |  | 105% | 88.9% | 100% | 87% | 99.7% | 91.9% | 94.5% |  |
| Nc1ncnc2c1c(C(=O)NO)cn2C1OC(CO)C(O)C1O (stereo not drawn) | -37% (active) |  | -36.1% (active) | 7.07% (active) | 4.46% (active) | -20.9% (active) | -31.9% (active) | 6.25% (active) | -23.1% (active) | -30.1% (active) | -7.79% (active) | -21.7% (active) | -18.2% (active) | -7.9% (active) | -0.861% (active) |  | 6.87% (active) | 0.579% (active) | -51.1% (active) |
| ClCCN(CCCl)c1ccc(/C=C\c2ccnc3ccccc23)cc1 | 46.6% |  | 88.8% |  | 84.6% | 55.5% |  |  |  |  | 48.2% |  |  | 89.9% | 70.5% | 52.2% | 81% | 82.3% |  |
| CCOc1cc(/C=N\Nc2nnc(C)n2N)c(C)cc1N(CCCl)CCCl | -17.4% (active) | 14.5% |  |  | 24.1% | 7.23% (active) | 17.3% | 31% | 11.8% | -26% (active) | -12.6% (active) | -37.9% (active) | 40.1% |  | 17% | 12% |  | 14.6% | 15% |
| [Cl][Hg][n]1cnc2c(Cl)c(Cl)c(Cl)cc21 | 116% | 86.7% |  | 81.2% | 104% | 88.7% | 102% | 108% | 103% | 104% | 80.1% | 98.9% | 113% | 79.5% |  | 103% | 81.7% | 109% | 50.2% |
| CC(=O)[O][Hg][c]1ccccc1 | -94.7% (active) |  | -98.5% (active) | -47.9% (active) | -65.9% (active) | -57.8% (active) | -90.5% (active) | -94.7% (active) | -69.7% (active) |  | -31.3% (active) | 10.1% | -5.18% (active) | 16.4% |  | -88% (active) | -35.7% (active) | -25.2% (active) | -32.8% (active) |
| O=C(C(=O)N1CCCC1)c1cn(CCCCCn2cc(C(=O)C(=O)N3CCCC3)c3ccccc32)c2ccccc12 | 37.2% | 85.2% | 110% |  | 74.9% | 65.9% |  | 112% | 73.9% | 94.1% | 67.7% | 66.2% | 103% | 94.4% | 90% | 94.1% | 75.5% | 73% | 89.5% |
| CC(C)(NC(=O)c1nn(CCCCCF)c2ccccc12)c1ccccc1 | 68.6% | 76.4% |  | 81.9% | 88.5% | 65% | 101% | 103% |  | 94.8% | 85.2% | 78.6% |  |  | 73.5% | 66.9% | 94.7% |  | 64.3% |
| C/C(=C\C(=O)O[C@H]1[C@@H]2[C@H](C)CC[C@H]2[C@]2(C)O[C@@]1(C1CCCCC1)C[C@H]2OC(=O)CO)c1ccccc1 | 18.3% | 40.8% |  | 9.35% (active) | 68.3% | 17.9% | 7.85% (active) | 70.5% | -25% (active) | -83% (active) |  | -28.7% (active) | 59.7% | -28.1% (active) | -6.37% (active) |  | 48% | 38.5% | 20.3% |
| N#C[Se]CCCNS(=O)(=O)C1CC2C=CC1C2 (stereo not drawn) | -73.1% (active) | -34.1% (active) | -39% (active) | 1.16% (active) |  |  | -25.6% (active) | -66.4% (active) | -99.1% (active) |  | 7.66% (active) | -29.5% (active) | -36.4% (active) | -25.9% (active) |  | -31.9% (active) | -96% (active) |  |  |
| CC(=O)Oc1ccc(Cl)cc1 | 91.1% | 97.9% | 107% | 98.3% | 81.9% | 91.3% | 94.6% | 97% |  | 82.2% |  |  | 98.1% | 90.3% | 98.3% | 95.3% | 101% |  |  |
| O=C1C=CC(=O)C2C1C1(Cl)C(Cl)=C(Cl)C2(Cl)C1(Cl)Cl (stereo not drawn) | 15.7% | 60.6% | 74.7% | 76.7% | 40.3% | 44.3% |  | 71.5% |  | 36.1% | 36.5% | 67.9% |  | 58.2% | 36.4% |  | 41.3% | 58.1% |  |
| O=C(CCl)NCNC(=O)CCl | 99.5% | 93.2% | 109% | 105% | 85.9% | 86.4% |  | 105% | 56.8% |  | 80.2% | 83% | 98.8% | 96.8% | 86.7% | 92.1% |  |  |  |
| CO[C@@H]([CH2][Hg][S]C#N)[C@@H]([CH2][Hg][S]C#N)OC | 76.2% | 102% | 66.2% | 79.4% |  | 78.8% | 98.2% | 133% | 107% | 118% | 66.5% | 94.6% |  | 98.6% | 107% | -100% (active) | 112% | 95.4% | 48.1% |
| C[C@@H]1CC[C@@H]2[C@@H]1[C@H](OC(=O)/C=C/C1CCCCC1)[C@]1(C3CCCCC3)C[C@@H](OC(=O)CO)[C@@]2(C)O1 | 41.6% | 60.6% |  | 31.4% | 76.9% | 31.1% |  | 81.7% | -21.9% (active) | -83.3% (active) |  | 25.3% | 69% |  | 0.314% (active) | 39.6% | 78.1% | 61.1% | 46.9% |
| CCOC(=O)/C=C(\C)Nc1ccc(N/C(C)=C/C(=O)OCC)c2c1Oc1ccccc1O2 | 79% |  | 121% | 112% | 103% | 103% | 96.8% | 124% | 95.5% | 102% | 78.3% | 83.2% | 107% | 87.3% | 102% | 105% | 89% | 114% |  |
| CCC[CH2][Sn]([CH2]CCC)([CH2]CCC)[O]C(=O)CC |  | -78.8% (active) | -86.7% (active) | -81.2% (active) | -99.6% (active) | -92.7% (active) | -80.6% (active) | -97.1% (active) | -95.2% (active) | -96.4% (active) | 7.87% (active) | -31% (active) | -99.5% (active) | -38.4% (active) |  |  | -43.9% (active) | -99.4% (active) | -81.2% (active) |
| CC1=C(SCCC(=O)OCC(=O)NCCC[Te]c2ccccc2)C(=O)c2ccccc2C1=O |  | 0.0697% (active) | 47.6% | 11.2% | 19.2% |  | 7.58% (active) | 18.9% | 27.4% | -11.8% (active) |  | -8.41% (active) | -36.8% (active) | -16.9% (active) | -6.68% (active) |  | -3.84% (active) | 87.4% | -6.75% (active) |
